Screen size: about 320,000 compounds; about 3,100 (0.97%) were called active. The list comes from a sample in which actives are over-represented; it also holds similar structures and randomly drawn compounds. Values without a mark were called inactive.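 How the source made its calls: active means mean replicate inhibition of at least 70% and a set share of replicates each scoring 70 or more; inconclusive means meets just one of the two criteria; inactive means fails both criteria.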
What follows are molecules tested against Scavenger receptor class B member 1 (Mus musculus) (UniProt Q61009) (assay: inhibitors of SR-BI mediated HDL lipid uptake, primary screen, ldlA[mSR-BI] cells, fluorescence, single point (AID 488896;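 further: 0% = median of neutral control wells and 100% = median of positive control wells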)). Conditions: ldlA[mSR-BI] CHO cells, DiI-HDL uptake fluorescence, 3 h; at 12.5 µM; active compounds read high.
Chain of Scavenger receptor class B member 1 (Mus musculus) (Q61009 whole entry, looked up): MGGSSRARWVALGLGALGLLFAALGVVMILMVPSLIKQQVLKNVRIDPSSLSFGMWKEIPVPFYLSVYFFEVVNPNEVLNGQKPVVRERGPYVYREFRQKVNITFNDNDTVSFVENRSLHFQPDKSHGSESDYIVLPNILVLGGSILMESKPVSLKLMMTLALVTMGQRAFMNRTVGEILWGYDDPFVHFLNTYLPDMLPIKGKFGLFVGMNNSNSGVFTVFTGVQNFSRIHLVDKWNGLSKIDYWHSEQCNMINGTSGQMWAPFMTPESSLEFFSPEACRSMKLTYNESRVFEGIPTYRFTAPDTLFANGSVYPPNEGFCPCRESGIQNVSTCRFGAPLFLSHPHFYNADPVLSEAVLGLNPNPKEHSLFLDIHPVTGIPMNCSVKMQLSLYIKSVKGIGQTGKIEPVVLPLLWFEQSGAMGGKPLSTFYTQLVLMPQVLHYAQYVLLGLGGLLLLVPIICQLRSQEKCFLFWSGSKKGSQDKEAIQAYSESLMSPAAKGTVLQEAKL
With `CC(=O)OC1C2(CC3N4C(=O)C5(CO)SSC4(CC31O)C(=O)N5C)OC(C)C(C)(C)C2=O` (stereo not given) the inhibition was 106% (active). In the case of `O=C(c1ccccc1)C(O)(CN1CCCCC1)c1ccccc1` (stereo not given), the inhibition is reported as -5.67%. `CCC(C)(O)C(=O)OC1C(=O)OC2CC3C(C)=CC(=O)C(O)C3(C)C3C4(O)OCC23C1C(C)C4O` (stereo not given) showed an inhibition of -10.3%. In the case of `COC1C(O)C(C)OC(OC2CCC3(C=O)C(CCC4C3CCC3(C)C(C5=CC(=O)OC5)CCC43O)C2)C1O` (stereo not given), the inhibition is reported as 0.038%. With `CC1=CC(=Cc2sc3ccccc3[n+]2C)C=C(C)O1` the inhibition was -1%. `CC(=O)Cc1ccc(OC(C)C)cc1` gave an inhibition of -1.27%. In the case of `CN(C)CC1Oc2ccccc2OC1(O)c1ccccc1` (stereo not given), the inhibition is reported as 1.39%. In the case of `CC(=O)c1ccc(OC(NC(=O)Cc2ccccc2)C(Cl)(Cl)Cl)cc1` (stereo not given), the inhibition is reported as 92.8% (active). In the case of `CCOP(=O)(OCC)C(NC(=O)c1ccc(OC)cc1)C(Cl)(Cl)Cl` (stereo not given), the inhibition is reported as 6.36%. Molecule `CC12CCC(O)CC1CCC1C2CCC2(C)C(C(=O)CC(O)C(F)(F)F)CCC12` (stereo not given) has an inhibition of 13.2%.

— PubChem BioAssay AID488896 (Broad Institute, 2010)
